PubChem BioAssay (NCI)
Values joined by “and” are separate entries in the source; they are usually repeats but may differ in a detail not shown here. Equal entries are not always repeated. Compounds without any hit were thinned out: in the full panel of roughly 79,000, 15% have a hit. A structure can be active in one record and inactive in another. Active and inactive are the calls of the source. Cut-off read from the data, not from the text of the source: active = growth inhibition above about 70%; inactive = the rest.

Tests used:
[1] = NCI Yeast Anticancer Drug Screen. Data for the rad52 strain (AID 147);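 note: 0% = growth of vehicle-treated control cultures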; conditions: S. cerevisiae rad52 mutant growth inhibition, stronger effect = higher value
In short: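 Inhibition of yeast growth, referenced to vehicle controls, was the measured output for a strain with defective DNA damage repair.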

[2] = NCI Yeast Anticancer Drug Screen. Data for the wt1 strain (AID 149);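 note: 0% = growth of vehicle-treated wt1 cultures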; conditions: S. cerevisiae wt1 strain (SPY 50644) growth inhibition, stronger effect = higher value
In short: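 wt1 yeast, compound-treated; % growth inhibition vs vehicle control.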

[3] = NCI Yeast Anticancer Drug Screen. Data for the rad50EPP+ strain (AID 151);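 note: 0% = growth of vehicle-treated control cultures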; conditions: S. cerevisiae rad50 mutant strain, stronger effect = higher value
In short: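 Genetically defined yeast (rad50EPP+, DNA damage repair alteration) is grown with compound, and inhibition of growth is expressed relative to vehicle-treated controls.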

[4] = NCI Yeast Anticancer Drug Screen. Data for the mgt1 strain (AID 153); conditions: S. cerevisiae mgt1 mutant growth inhibition, stronger effect = higher value
In short: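 In the mgt1 strain, test compounds were added and growth inhibition was determined relative to vehicle-treated controls.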

[5] = NCI Yeast Anticancer Drug Screen. Data for the rad50 strain (AID 155);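 note: 0% = growth of vehicle-only cultures of the same strain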; conditions: S. cerevisiae rad50 strain growth inhibition, stronger effect = higher value
In short: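 Genetically altered yeast (DNA repair pathway); compound treatment; growth inhibition vs vehicle ctrl.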

[6] = NCI Yeast Anticancer Drug Screen. Data for the mec2-1 strain (AID 157); conditions: S. cerevisiae mec2-1 strain, stronger effect = higher value
In short: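 Each compound was tested on mec2-1 yeast, a strain altered in DNA damage repair or cell cycle control. Growth inhibition is reported relative to vehicle.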

[7] = NCI Yeast Anticancer Drug Screen. Data for the rad14 strain (AID 159);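 note: 0% = growth of vehicle-treated control cultures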; conditions: S. cerevisiae rad14 strain growth inhibition, stronger effect = higher value
In short: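 Test compounds were applied to a repair-deficient yeast strain. Its growth was then compared with that of cultures given vehicle alone, and inhibition was expressed relative to those controls.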

[8] = NCI Yeast Anticancer Drug Screen. Data for the sgs1 mgt1 strain (AID 161);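 note: 0% = growth of cultures given vehicle only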; conditions: S. cerevisiae sgs1 mgt1 strain, stronger effect = higher value
In short: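 Genetically altered yeast, compound exposure, growth inhibition relative to vehicle.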

[9] = NCI Yeast Anticancer Drug Screen. Data for the CLN2oe strain (AID 163);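 note: 0% = growth of vehicle-only control cultures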; conditions: S. cerevisiae CLN2oe strain, stronger effect = higher value
In short: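 First, the altered yeast strain was treated with each compound; second, its growth was measured; finally, inhibition was derived by comparison with vehicle controls.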

[10] = NCI Yeast Anticancer Drug Screen. Data for the cln2 rad14 strain (AID 165);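 note: 0% = growth equal to vehicle treated cultures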; conditions: S. cerevisiae cln2 rad14 strain, stronger effect = higher value
In short: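 Test compounds were added to cln2 rad14 yeast cultures; inhibition of growth was then determined by comparison with vehicle treatment.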

[11] = NCI Yeast Anticancer Drug Screen. Data for the bub3 strain (AID 167); conditions: S. cerevisiae bub3 mutant strain, stronger effect = higher value
In short: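 Yeast carrying a defined mutation is treated with each compound, and growth is compared with that of vehicle-exposed cells to give inhibition.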

[12] = NCI Yeast Anticancer Drug Screen. Data for the mlh1 strain (AID 171);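 note: 0% = growth of vehicle-treated control cultures of the same strain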; conditions: S. cerevisiae mlh1 strain growth inhibition, stronger effect = higher value
In short: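 Inhibition values reflect reduced yeast growth in the presence of compound, referenced to vehicle controls, using a strain chosen for its alteration in DNA repair or cell cycle control.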

[13] = NCI Yeast Anticancer Drug Screen. Data for the sgs1 strain (AID 173);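 note: 0% = growth of vehicle-only control cultures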; conditions: S. cerevisiae sgs1 mutant, stronger effect = higher value
In short: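 Vehicle-treated cultures served as reference for growth inhibition of a yeast strain altered in DNA damage repair or cell cycle control after compound exposure.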

[14] = NCI Yeast Anticancer Drug Screen. Data for the mlh1 rad18 strain (AID 175); conditions: S. cerevisiae mlh1 rad18 strain growth inhibition, stronger effect = higher value
In short: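 Inhibition values reflect reduced growth of mutant yeast versus vehicle-treated controls following compound exposure; the mutations affect DNA damage repair.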

[15] = NCI Yeast Anticancer Drug Screen. Data for the rad18 strain (AID 177); conditions: S. cerevisiae rad18 mutant growth inhibition, stronger effect = higher value
In short: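 Steps: expose repair-mutant yeast to compound; measure growth; express as inhibition relative to vehicle control.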

[16] = at 5.0 µM (retest, dose inferred, filed as 0.5)
[17] = at 50.0 µM (retest, dose inferred, filed as 5.0)

Measured: growth inhibition

CC(=O)SC(C[N+](=O)[O-])c1ccccc1 (stereo unspecified)
active: [1]; at 3.7 µM 76% | [1]; at 11.0 µM 88% | [1]; at 33.0 µM 99% | [1]; at 100.0 µM 99% | [2]; at 33.0 µM 95% | [2]; at 100.0 µM 100% | [3]; at 1.2 µM 89% | [3]; at 3.7 µM 92% | [3]; at 11.0 µM 95% | [3]; at 33.0 µM 99% | [3]; at 100.0 µM 99% | [4]; at 33.0 µM 81% | [4]; at 100.0 µM 100% | [5]; at 1.2 µM 81% | [5]; at 3.7 µM 92% | [5]; [16] 87% | [5]; at 11.0 µM 96% | [5]; at 33.0 µM 99% | [5]; [17] 98% | [5]; at 50.0 µM 99.2% | [5]; at 100.0 µM 99% | [6]; at 33.0 µM 94% | [6]; [17] 99% | [6]; at 50.0 µM 99.6% | [6]; at 100.0 µM 100% | [7]; at 33.0 µM 98% | [7]; at 100.0 µM 99% | [8]; [17] 98% | [8]; at 50.0 µM 95.8% | [9]; at 33.0 µM 78% | [9]; at 100.0 µM 99% | [10]; [17] 98% | [11]; at 33.0 µM 97% | [11]; [17] 98% | [11]; at 50.0 µM 95.2% | [11]; at 100.0 µM 99% | [12]; at 33.0 µM 96% | [12]; at 100.0 µM 99% | [13]; at 33.0 µM 100% | [13]; at 100.0 µM 99% | [14]; [17] 98% | [14]; at 50.0 µM 99.5% | [15]; at 33.0 µM 93% | [15]; at 100.0 µM 99%
inactive: [1]; at 1.2 µM 55% | [2]; at 1.2 µM 0% | [2]; at 3.7 µM 0% | [2]; at 11.0 µM 17% | [4]; at 1.2 µM 1% | [4]; at 3.7 µM 4% | [4]; at 11.0 µM 18% | [6]; at 1.2 µM 5% | [6]; at 3.7 µM 17% | [6]; [16] -15% | [6]; at 11.0 µM 52% | [7]; at 1.2 µM 14% | [7]; at 3.7 µM 28% | [7]; at 11.0 µM 42% | [8]; [16] -7% | [9]; at 1.2 µM 7% | [9]; at 3.7 µM 19% | [9]; at 11.0 µM 38% | [10]; [16] -20% | [10]; at 50.0 µM 31.1% | [11]; at 1.2 µM 23% | [11]; at 3.7 µM 30% | [11]; [16] 8% | [11]; at 11.0 µM 68% | [12]; at 1.2 µM 5% | [12]; at 3.7 µM 11% | [12]; at 11.0 µM 33% | [13]; at 1.2 µM 15% | [13]; at 3.7 µM 41% | [13]; at 11.0 µM 62% | [14]; [16] -37% | [15]; at 1.2 µM 19% | [15]; at 3.7 µM 33% | [15]; at 11.0 µM 55%

Cc1c(C)c(C)c(CSC(=N)N)c(C)c1C
active: [1]; at 100.0 µM 98% | [2]; at 100.0 µM 98% | [3]; at 100.0 µM 96% | [4]; at 100.0 µM 98% | [5]; [17] 81% | [5]; at 50.0 µM 91.8% | [5]; at 100.0 µM 99% | [6]; [17] 86% | [6]; at 50.0 µM 93.5% | [6]; at 100.0 µM 98% | [7]; at 33.0 µM 85% | [7]; at 100.0 µM 98% | [8]; [17] 100% | [8]; at 50.0 µM 93.3% | [9]; at 100.0 µM 99% | [10]; [17] 100% | [10]; at 50.0 µM 86.1% | [11]; [17] 99% | [11]; at 50.0 µM 83.2% | [11]; at 100.0 µM 98% | [12]; at 33.0 µM 77% | [12]; at 100.0 µM 98% | [13]; at 33.0 µM 84% | [13]; at 100.0 µM 98% | [14]; [17] 78% | [14]; at 50.0 µM 92.3% | [15]; at 100.0 µM 98%
inactive: [1]; at 1.2 µM -23% | [1]; at 3.7 µM -17% | [1]; at 11.0 µM -12% | [1]; at 33.0 µM 36% | [2]; at 1.2 µM -29% | [2]; at 3.7 µM -32% | [2]; at 11.0 µM -30% | [2]; at 33.0 µM 8% | [3]; at 1.2 µM -55% | [3]; at 3.7 µM -53% | [3]; at 11.0 µM -79% | [3]; at 33.0 µM -59% | [4]; at 1.2 µM -52% | [4]; at 3.7 µM -50% | [4]; at 11.0 µM -50% | [4]; at 33.0 µM 6% | [5]; at 1.2 µM -13% | [5]; at 3.7 µM -10% | [5]; [16] 46% | [5]; at 11.0 µM -9% | [5]; at 33.0 µM 51% | [6]; at 1.2 µM -74% | [6]; at 3.7 µM -78% | [6]; [16] 54% | [6]; at 11.0 µM -69% | [6]; at 33.0 µM 31% | [7]; at 1.2 µM -31% | [7]; at 3.7 µM -27% | [7]; at 11.0 µM -12% | [8]; [16] -4% | [9]; at 1.2 µM -22% | [9]; at 3.7 µM -18% | [9]; at 11.0 µM -14% | [9]; at 33.0 µM 59% | [10]; [16] 8% | [11]; at 1.2 µM -23% | [11]; at 3.7 µM -9% | [11]; [16] 35% | [11]; at 11.0 µM -10% | [11]; at 33.0 µM 55% | [12]; at 1.2 µM -35% | [12]; at 3.7 µM -43% | [12]; at 11.0 µM -17% | [13]; at 1.2 µM -51% | [13]; at 3.7 µM -34% | [13]; at 11.0 µM -34% | [14]; [16] 44% | [15]; at 1.2 µM -56% | [15]; at 3.7 µM -55% | [15]; at 11.0 µM -58% | [15]; at 33.0 µM 58%

COc1ccc(/C=C/C(=O)c2ccccc2)cc1OC
51.9% (inactive) and 80.3% (active): [8]; at 50.0 µM
67.5% (inactive) and 83.8% (active): [11]; at 50.0 µM
6.55% (inactive) and 84.3% (active): [5]; at 50.0 µM
inactive: [1]; at 1.2 µM -42% | [1]; at 3.7 µM -42% | [1]; at 11.0 µM -30% | [1]; at 33.0 µM 19% | [2]; at 1.2 µM -2% | [2]; at 3.7 µM -15% | [2]; at 11.0 µM -2% | [2]; at 33.0 µM 28% | [3]; at 1.2 µM 16% | [3]; at 3.7 µM 11% | [3]; at 11.0 µM 28% | [3]; at 33.0 µM 27% | [4]; at 1.2 µM -3% | [4]; at 3.7 µM -30% | [4]; at 11.0 µM -24% | [4]; at 33.0 µM 55% | [5]; at 1.2 µM 12% | [5]; at 3.7 µM 1% | [5]; [16] 22% | [5]; at 11.0 µM -5% | [5]; at 33.0 µM 44% | [5]; [17] 48% | [6]; at 1.2 µM -6% | [6]; at 3.7 µM -12% | [6]; [16] -16% | [6]; at 11.0 µM -2% | [6]; at 33.0 µM 47% | [6]; [17] 59% | [7]; at 1.2 µM 3% | [7]; at 3.7 µM 5% | [7]; at 11.0 µM 14% | [7]; at 33.0 µM 46% | [8]; [16] 15% | [8]; [17] 54% | [9]; at 1.2 µM 12% | [9]; at 3.7 µM 3% | [9]; at 11.0 µM 19% | [9]; at 33.0 µM 37% | [10]; [16] 30% | [10]; [17] 34% | [10]; at 50.0 µM -16.2% and 58.3% | [11]; at 1.2 µM 4% | [11]; at 3.7 µM 14% | [11]; [16] 16% | [11]; at 11.0 µM -36% | [11]; at 33.0 µM 62%
active: [1]; at 100.0 µM 95% | [2]; at 100.0 µM 92% | [3]; at 100.0 µM 75% | [4]; at 100.0 µM 96% | [5]; at 100.0 µM 96% | [6]; at 100.0 µM 95% | [7]; at 100.0 µM 92% | [9]; at 100.0 µM 97% | [11]; [17] 88% | [11]; at 100.0 µM 95%
54% (inactive) and 84% (active): [6]; at 50.0 µM
